# PubChem BioAssay (EPA / NIEHS)
# Values joined by “and” are separate entries in the source; they are usually repeats but may differ in a detail not shown here. Identical values can stand only once. Inconclusive results are not listed. Some compounds were tested as several samples or in several runs, with calls that do not always agree. Active and inactive are the calls of the source. The calls were made as follows: active = hit-call score of the fitted dose curve at least 0.9, where 1 is the maximum; inconclusive = response in the unintended direction; inactive = score below 0.9.
# Key:
# [1] = target: human Matrix Metalloproteinase-3 (MMP3), MMP3 (gene 4314) (UniProt P08254); test: NVS_ENZ_hMMP3: NovaScreen (NVS) Enzymatic Assay for human Matrix Metalloproteinase-3 (MMP3) (AID 2283185)
# How it was run: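 Fluorescent substrate turnover by recombinant MMP3 read after 1 h, signal loss scored against DMSO. Compounds first run in duplicate at 25 uM single dose, then actives confirmed by concentration series.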
# [2] = target: human Matrix Metalloproteinase-1 (MMP1), MMP1 (gene 4312) (UniProt P03956); test: NVS_ENZ_hMMP1: NovaScreen (NVS) Enzymatic Assay for human Matrix Metalloproteinase-1 (MMP1) (AID 2283181)
# How it was run: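 Cell-free fluorescent substrate assay of human MMP1, read after 1 h. A single 25 uM duplicate screen was followed by concentration series to a maximum of 50 uM for actives meeting threshold; inhibition analysed against DMSO baseline.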
# [3] = target: human Phosphoinositide 3-kinase alpha (PI3Ka), PIK3CA (gene 5290) (UniProt P42336); test: NVS_ENZ_hPI3Ka: NovaScreen (NVS) Enzymatic Assay for human Phosphoinositide 3-kinase alpha (PI3Ka) (AID 2283196)
# How it was run: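 Enzyme activity as fluorescence after mobility-shift separation of substrate and product, 1 h reaction, recombinant human PI3Kα; concentration-response to 50 uM max for chemicals passing a 25 uM duplicate screen.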
# [4] = target: human Phosphodiesterase 5 (PDE5), PDE5A (gene 8654) (UniProt O76074); test: NVS_ENZ_hPDE5: NovaScreen (NVS) Enzymatic Assay for human Phosphodiesterase 5 (PDE5) (AID 2283194)
# How it was run: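 Screening began in duplicate at 25 uM, with actives taken into concentration-response. Enzyme activity of recombinant PDE5 toward its substrate was measured at 1 h by fluorescence mobility-shift detection, relative to DMSO controls.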
# [5] = target: human Matrix Metalloproteinase-9 (MMP9), MMP9 (gene 4318) (UniProt P14780); test: NVS_ENZ_hMMP9: NovaScreen (NVS) Enzymatic Assay for human Matrix Metalloproteinase-9 (MMP9) (AID 2283190);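 also: cell-free recombinant MMP9 protease activity read by fluorescent substrate signal; active means inhibition seen as loss of fluorescence signal versus DMSO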
# How it was run: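 Cell-free fluorescence-intensity enzyme activity assay using extracted protein, read 1 h after dosing. Loss of signal versus DMSO baseline indicates inhibition; primary screen in duplicate at 25 uM, actives followed up in concentration series.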
# [6] = target: Tyrosine-protein phosphatase non-receptor type 11 (Homo sapiens) (UniProt Q06124); test: NVS_ENZ_hPTPN11: NovaScreen (NVS) Enzymatic Assay for human Protein Tyrosine Phosphatase Non-receptor Type 11 (PTPN11) (AID 2283202)
# How it was run: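 Compounds first tested in duplicate at 25 uM; those reaching ~30% inhibition rerun in singleton concentration-response, top 50 uM. Phosphatase activity measured after 0.5 h by fluorescence with mobility-shift separation, relative to DMSO.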
# [7] = target: human MET Proto-Oncogene, Receptor Tyrosine Kinase (MET), MET (gene 4233) (UniProt P08581); test: NVS_ENZ_hMet: NovaScreen (NVS) Enzymatic Assay for human MET Proto-Oncogene, Receptor Tyrosine Kinase (MET) (AID 2283180)
# How it was run: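 Hits from a 25 uM duplicate screen were retested in concentration series up to 50 uM. Enzyme activity was measured by fluorescence after electrophoretic separation of product from substrate, 1 h after compound addition, relative to DMSO.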
# [8] = target: human Mitogen- and Stress-activated Protein Kinase-1 (Msk1), RPS6KA5 (gene 9252) (UniProt O75582); test: NVS_ENZ_hMsk1: NovaScreen (NVS) Enzymatic Assay for human Mitogen- and Stress-activated Protein Kinase-1 (Msk1) (AID 2283187)
# How it was run: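 Chemicals first run in duplicate at 25 uM, with actives followed up in singleton concentration series to 50 uM maximum. Enzyme activity came from substrate/product mobility-shift separation with fluorescence detection after 1 h incubation of the recombinant protein.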
# [9] = target: human NIMA (Never In Mitosis Gene A)-Related Kinase 2 (NEK2), NEK2 (gene 4751) (UniProt P51955); test: NVS_ENZ_hNEK2: NovaScreen (NVS) Enzymatic Assay for human NIMA (Never In Mitosis Gene A)-Related Kinase 2 (NEK2) (AID 2283188)
# How it was run: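 Compounds were first screened in duplicate at 25 uM, with actives followed up in concentration series. Recombinant NEK2 activity, cell-free, was read 1 h after dosing by fluorescence intensity after mobility-shift separation. Signal loss was scored against DMSO.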
# [10] = target: human p21 Activated Kinase 4 (PAK4), PAK4 (gene 10298) (UniProt O96013); test: NVS_ENZ_hPAK4: NovaScreen (NVS) Enzymatic Assay for human p21 Activated Kinase 4 (PAK4) (AID 2283189)
# How it was run: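 Extracted PAK4 enzyme activity read by fluorescence with mobility-shift separation 1 h after chemical addition. Duplicate single-concentration screen at 25 uM, DMSO as negative control.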
# [11] = target: human Phosphodiesterase 4A1 (PDE4A1), PDE4A (gene 5141) (UniProt P27815); test: NVS_ENZ_hPDE4A1: NovaScreen (NVS) Enzymatic Assay for human Phosphodiesterase 4A1 (PDE4A1) (AID 2283191)
# How it was run: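 Fluorescent substrate turnover by recombinant PDE4A1 read after 1 h by mobility-shift separation. Primary duplicate screen at 25 uM; hits retested in concentration series with a 50 uM maximum, relative to DMSO.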
# [12] = target: human Phosphodiesterase 10 (PDE10), PDE10A (gene 10846) (UniProt Q9Y233); test: NVS_ENZ_hPDE10: NovaScreen (NVS) Enzymatic Assay for human Phosphodiesterase 10 (PDE10) (AID 2283195)
# How it was run: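 Biochemical single-readout PDE10A assay, cell-free, extracted protein. Compounds first screened at 25 uM in duplicate, hits then titrated to 50 uM max. Activity measured after 1 h; loss-of-signal fitted against DMSO negative control.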
# PPP2CA (gene 5515) = PPP2CA (gene 5515) (UniProt P67775); test: NVS_ENZ_hPPP2CA: NovaScreen (NVS) Enzymatic Assay for human Protein Phosphatase 2 Aatalytic subunit Alpha (PPP2CA) (AID 2283199)
# How it was run: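 Cell-free phosphatase activity: fluorescent substrate turnover by recombinant human enzyme, resolved by mobility shift at 1.33 h. Compounds passing the 25 uM duplicate primary screen were rerun in singleton series with a 50 uM top concentration.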
# [13] = target: Serine/threonine-protein phosphatase PP1-alpha catalytic subunit (Homo sapiens) (UniProt P62136); test: NVS_ENZ_hPPP1CA: NovaScreen (NVS) Enzymatic Assay for human Protein Phosphatase 1 Aatalytic subunit Alpha (PPP1CA) (AID 2283200)
# How it was run: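 Chemicals were first screened in duplicate at 25 uM, and those passing threshold (e.g. 30% inhibition) were run as concentration series to 50 uM. Cell-free recombinant protein, 1.33 h read, fluorescent substrate/product mobility-shift detection, normalised to DMSO.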
# [14] = target: human Protein Tyrosine Phosphatase Non-receptor Type 1 (PTPN1), PTPN1 (gene 5770) (UniProt P18031); test: NVS_ENZ_hPTPN1: NovaScreen (NVS) Enzymatic Assay for human Protein Tyrosine Phosphatase Non-receptor Type 1 (PTPN1) (AID 2283201)
# How it was run: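 Chemicals were first tested in duplicate at 25 uM, and those passing threshold went on to singleton concentration series topping at 50 uM. Recombinant enzyme, specific substrate, product separated by mobility shift, fluorescence read at 1.33 h; activity loss relative to DMSO.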
# [15] = target: Collagenase 3 (Homo sapiens) (UniProt P45452); test: NVS_ENZ_hMMP13: NovaScreen (NVS) Enzymatic Assay for human Matrix Metalloproteinase-13 (MMP13) (AID 2283182)
# How it was run: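 Recombinant MMP13 cleaving fluorescent substrate, cell-free, measured 1 h after dosing. Primary duplicate screen at 25 uM; actives tested in concentration-response up to 50 uM; loss of signal relative to DMSO.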
# [16] = target: human Matrix Metalloproteinase-2 (MMP2), MMP2 (gene 4313) (UniProt P08253); test: NVS_ENZ_hMMP2: NovaScreen (NVS) Enzymatic Assay for human Matrix Metalloproteinase-2 (MMP2) (AID 2283184)
# How it was run: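 Compounds first screened in duplicate at a single 25 uM, with actives followed up in concentration series. Recombinant human MMP2 cleaves a fluorogenic substrate; fluorescence taken at 1 h, inhibition fitted relative to DMSO.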
# [17] = target: cAMP-dependent protein kinase catalytic subunit alpha (Homo sapiens) (UniProt P17612); test: NVS_ENZ_hPKA: NovaScreen (NVS) Enzymatic Assay for human Protein Kinase A (PKA) (AID 2283192)
# How it was run: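 Cell-free kinase activity read by fluorescence after mobility-shift separation of substrate and product, 1 h post-dosing. Single-concentration duplicate screen (25 uM) preceded singleton concentration series (top 50 uM); loss of signal versus DMSO.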
# [18] = target: human Matrix Metalloproteinase-7 (MMP7), MMP7 (gene 4316) (UniProt P09237); test: NVS_ENZ_hMMP7: NovaScreen (NVS) Enzymatic Assay for human Matrix Metalloproteinase-7 (MMP7) (AID 2283183)
# How it was run: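 Compounds first tested at 25 uM in duplicate, then at up to 50 uM in concentration series if active. Protease activity measured by fluorescence intensity 1 h after dosing, with fitting relative to DMSO.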
# [19] = target: human Phosphatase and Tensin Homolog (PTEN), PTEN (gene 5728) (UniProt P60484); test: NVS_ENZ_hPTEN: NovaScreen (NVS) Enzymatic Assay for human Phosphatase and Tensin Homolog (PTEN) (AID 2283203)
# How it was run: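 Loss of fluorescent product signal after mobility-shift separation reports PTEN activity, recombinant human enzyme, 1 h after compound addition. Single 25 uM duplicate screen, then concentration-response on actives; DMSO baseline.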
# Chain of human Matrix Metalloproteinase-3 (MMP3), MMP3 (gene 4314) (P08254 whole entry, looked up): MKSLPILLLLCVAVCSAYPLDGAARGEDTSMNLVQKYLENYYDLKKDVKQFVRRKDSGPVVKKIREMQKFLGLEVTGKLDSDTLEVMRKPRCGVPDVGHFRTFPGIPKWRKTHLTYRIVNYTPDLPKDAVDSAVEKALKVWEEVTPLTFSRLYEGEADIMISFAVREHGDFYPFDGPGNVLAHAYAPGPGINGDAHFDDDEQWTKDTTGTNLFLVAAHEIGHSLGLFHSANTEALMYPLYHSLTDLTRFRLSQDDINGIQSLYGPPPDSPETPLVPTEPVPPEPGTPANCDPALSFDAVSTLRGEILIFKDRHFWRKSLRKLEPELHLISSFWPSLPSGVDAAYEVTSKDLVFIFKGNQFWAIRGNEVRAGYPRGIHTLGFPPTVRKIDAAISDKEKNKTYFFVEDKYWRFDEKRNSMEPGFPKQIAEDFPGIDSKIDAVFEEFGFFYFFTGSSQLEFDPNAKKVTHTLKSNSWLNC
# Chain of PPP2CA (gene 5515) (P67775 whole entry, looked up): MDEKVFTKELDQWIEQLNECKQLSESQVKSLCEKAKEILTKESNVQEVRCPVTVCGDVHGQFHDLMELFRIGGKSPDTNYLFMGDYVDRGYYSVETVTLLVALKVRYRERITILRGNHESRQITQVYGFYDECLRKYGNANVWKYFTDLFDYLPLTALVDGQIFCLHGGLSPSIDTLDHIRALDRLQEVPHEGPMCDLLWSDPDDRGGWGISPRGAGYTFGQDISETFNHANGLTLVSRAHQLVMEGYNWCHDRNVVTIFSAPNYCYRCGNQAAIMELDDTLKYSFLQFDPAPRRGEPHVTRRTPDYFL
# Chain of Tyrosine-protein phosphatase non-receptor type 11 (Homo sapiens) (Q06124 whole entry, looked up): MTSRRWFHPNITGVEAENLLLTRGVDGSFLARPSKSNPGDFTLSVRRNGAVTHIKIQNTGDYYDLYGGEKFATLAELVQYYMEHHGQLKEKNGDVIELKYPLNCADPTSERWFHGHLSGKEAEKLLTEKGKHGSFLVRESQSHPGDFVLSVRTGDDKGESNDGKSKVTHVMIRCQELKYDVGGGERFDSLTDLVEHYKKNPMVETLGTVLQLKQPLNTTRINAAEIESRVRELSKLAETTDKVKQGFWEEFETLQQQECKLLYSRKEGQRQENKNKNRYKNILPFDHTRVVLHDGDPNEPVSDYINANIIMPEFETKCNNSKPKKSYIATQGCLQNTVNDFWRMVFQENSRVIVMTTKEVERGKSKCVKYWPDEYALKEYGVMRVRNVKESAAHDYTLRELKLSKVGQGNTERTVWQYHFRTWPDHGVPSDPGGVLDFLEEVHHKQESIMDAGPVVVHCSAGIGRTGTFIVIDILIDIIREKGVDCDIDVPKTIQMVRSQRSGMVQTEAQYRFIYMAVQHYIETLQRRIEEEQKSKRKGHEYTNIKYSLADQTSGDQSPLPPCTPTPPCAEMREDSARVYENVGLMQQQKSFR
# Chain of human Phosphatase and Tensin Homolog (PTEN), PTEN (gene 5728) (P60484 whole entry, looked up): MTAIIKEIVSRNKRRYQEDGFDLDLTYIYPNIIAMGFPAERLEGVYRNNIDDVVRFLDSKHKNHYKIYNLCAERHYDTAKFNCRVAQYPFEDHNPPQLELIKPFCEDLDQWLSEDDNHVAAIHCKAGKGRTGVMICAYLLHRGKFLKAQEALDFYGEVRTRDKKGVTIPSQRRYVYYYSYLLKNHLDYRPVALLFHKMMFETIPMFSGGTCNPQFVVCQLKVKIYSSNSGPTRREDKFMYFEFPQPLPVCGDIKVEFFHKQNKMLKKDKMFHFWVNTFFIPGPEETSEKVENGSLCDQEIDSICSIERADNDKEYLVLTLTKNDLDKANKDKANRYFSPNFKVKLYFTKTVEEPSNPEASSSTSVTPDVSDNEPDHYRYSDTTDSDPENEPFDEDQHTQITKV
# Chain of human MET Proto-Oncogene, Receptor Tyrosine Kinase (MET), MET (gene 4233) (P08581 whole entry, looked up): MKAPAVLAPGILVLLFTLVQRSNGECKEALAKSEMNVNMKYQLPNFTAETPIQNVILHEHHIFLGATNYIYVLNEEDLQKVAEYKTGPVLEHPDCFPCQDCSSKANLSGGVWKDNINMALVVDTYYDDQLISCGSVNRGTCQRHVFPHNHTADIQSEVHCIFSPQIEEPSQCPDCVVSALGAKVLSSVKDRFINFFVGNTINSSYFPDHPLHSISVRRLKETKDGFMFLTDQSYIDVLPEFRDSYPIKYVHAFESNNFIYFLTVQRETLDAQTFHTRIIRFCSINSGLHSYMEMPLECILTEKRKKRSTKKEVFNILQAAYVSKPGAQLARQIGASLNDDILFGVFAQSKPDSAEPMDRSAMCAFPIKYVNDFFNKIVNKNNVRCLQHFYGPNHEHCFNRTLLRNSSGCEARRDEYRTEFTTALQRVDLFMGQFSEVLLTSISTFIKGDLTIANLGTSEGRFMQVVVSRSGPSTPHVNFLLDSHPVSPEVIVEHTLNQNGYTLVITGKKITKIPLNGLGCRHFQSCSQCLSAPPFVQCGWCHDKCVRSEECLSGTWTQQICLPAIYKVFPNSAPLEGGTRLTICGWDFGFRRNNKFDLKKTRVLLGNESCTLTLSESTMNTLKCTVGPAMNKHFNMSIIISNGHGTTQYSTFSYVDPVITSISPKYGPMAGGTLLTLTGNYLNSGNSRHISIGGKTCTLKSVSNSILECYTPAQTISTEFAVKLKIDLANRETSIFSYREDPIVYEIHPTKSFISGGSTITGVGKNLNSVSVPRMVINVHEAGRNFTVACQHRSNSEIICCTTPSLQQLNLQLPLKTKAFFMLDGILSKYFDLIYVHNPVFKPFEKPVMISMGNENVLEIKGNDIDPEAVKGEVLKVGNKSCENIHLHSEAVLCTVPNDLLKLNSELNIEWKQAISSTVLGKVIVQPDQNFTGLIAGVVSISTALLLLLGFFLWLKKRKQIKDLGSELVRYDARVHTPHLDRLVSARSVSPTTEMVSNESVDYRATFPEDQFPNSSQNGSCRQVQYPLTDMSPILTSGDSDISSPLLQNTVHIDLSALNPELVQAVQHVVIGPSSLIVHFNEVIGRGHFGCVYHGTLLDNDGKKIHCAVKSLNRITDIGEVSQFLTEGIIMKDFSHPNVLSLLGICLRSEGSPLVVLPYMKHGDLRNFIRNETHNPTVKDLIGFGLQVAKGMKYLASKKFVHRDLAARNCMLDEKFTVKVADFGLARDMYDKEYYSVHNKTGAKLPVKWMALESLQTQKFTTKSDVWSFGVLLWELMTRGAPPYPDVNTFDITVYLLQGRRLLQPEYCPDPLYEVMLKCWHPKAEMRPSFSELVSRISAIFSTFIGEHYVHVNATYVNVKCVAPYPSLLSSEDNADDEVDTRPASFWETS
# Chain of human Phosphodiesterase 4A1 (PDE4A1), PDE4A (gene 5141) (P27815 whole entry, looked up): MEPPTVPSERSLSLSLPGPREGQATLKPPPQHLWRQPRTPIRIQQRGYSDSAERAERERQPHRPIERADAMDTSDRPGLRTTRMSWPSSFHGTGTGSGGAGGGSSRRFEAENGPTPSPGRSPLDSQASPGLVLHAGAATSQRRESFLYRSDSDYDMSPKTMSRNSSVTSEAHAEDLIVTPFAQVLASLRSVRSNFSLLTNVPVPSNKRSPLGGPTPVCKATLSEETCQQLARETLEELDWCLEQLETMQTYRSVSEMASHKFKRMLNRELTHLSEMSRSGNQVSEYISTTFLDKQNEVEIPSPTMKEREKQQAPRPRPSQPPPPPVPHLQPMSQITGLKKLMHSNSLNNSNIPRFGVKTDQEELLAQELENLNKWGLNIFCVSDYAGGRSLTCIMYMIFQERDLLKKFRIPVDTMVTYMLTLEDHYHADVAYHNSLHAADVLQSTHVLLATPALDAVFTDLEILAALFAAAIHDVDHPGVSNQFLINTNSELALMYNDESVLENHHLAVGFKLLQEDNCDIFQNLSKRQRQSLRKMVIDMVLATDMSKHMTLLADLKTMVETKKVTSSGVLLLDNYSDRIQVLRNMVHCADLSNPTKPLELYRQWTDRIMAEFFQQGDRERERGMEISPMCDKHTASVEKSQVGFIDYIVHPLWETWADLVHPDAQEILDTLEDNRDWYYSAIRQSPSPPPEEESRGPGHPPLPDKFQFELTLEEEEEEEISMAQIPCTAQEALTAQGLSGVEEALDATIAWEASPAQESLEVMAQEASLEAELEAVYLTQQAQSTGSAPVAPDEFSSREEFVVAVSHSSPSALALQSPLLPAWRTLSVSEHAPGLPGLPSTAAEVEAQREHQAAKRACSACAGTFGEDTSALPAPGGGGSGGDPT
# Chain of human Matrix Metalloproteinase-9 (MMP9), MMP9 (gene 4318) (P14780 whole entry, looked up): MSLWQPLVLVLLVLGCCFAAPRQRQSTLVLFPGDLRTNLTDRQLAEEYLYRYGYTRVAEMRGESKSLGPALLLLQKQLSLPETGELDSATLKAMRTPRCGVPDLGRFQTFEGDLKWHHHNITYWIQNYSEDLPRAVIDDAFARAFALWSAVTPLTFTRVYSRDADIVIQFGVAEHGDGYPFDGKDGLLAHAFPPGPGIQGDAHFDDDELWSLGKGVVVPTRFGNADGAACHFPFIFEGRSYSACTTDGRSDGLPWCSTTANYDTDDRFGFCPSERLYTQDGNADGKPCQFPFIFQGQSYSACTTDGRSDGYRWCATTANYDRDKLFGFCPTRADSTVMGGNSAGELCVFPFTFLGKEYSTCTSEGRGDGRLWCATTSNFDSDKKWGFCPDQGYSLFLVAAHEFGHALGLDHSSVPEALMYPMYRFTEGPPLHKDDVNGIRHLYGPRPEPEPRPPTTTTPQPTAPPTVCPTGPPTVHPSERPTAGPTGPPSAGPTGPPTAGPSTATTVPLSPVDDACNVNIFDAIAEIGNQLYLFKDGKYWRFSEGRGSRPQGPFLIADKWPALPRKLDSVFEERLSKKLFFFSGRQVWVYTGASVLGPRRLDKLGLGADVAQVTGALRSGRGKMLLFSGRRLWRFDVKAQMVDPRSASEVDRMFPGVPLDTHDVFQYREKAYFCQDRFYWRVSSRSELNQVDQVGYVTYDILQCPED
# Chain of human Matrix Metalloproteinase-7 (MMP7), MMP7 (gene 4316) (P09237 whole entry, looked up): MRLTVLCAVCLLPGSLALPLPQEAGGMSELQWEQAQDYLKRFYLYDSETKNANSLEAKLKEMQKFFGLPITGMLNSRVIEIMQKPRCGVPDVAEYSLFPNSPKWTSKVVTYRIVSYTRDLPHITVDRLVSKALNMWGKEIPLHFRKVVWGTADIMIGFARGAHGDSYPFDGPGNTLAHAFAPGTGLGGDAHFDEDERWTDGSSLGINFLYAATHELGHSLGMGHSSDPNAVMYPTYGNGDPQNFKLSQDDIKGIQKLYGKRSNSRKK
structure (smiles),measurement,setting,value
O=C(O)c1nc(Cl)ccc1Cl,outcome,[1],inactive
CC(C)C1(C)N=C(c2nc3ccccc3cc2C(=O)O)NC1=O (stereo not drawn),outcome,[2],inactive
CCCC1COC(Cn2cncn2)(c2ccc(Cl)cc2Cl)O1 (stereo not drawn),AC50,[2],6.45 µM (active)
CC1=C(C(=O)Nc2ccccc2)SCCO1,outcome,[3],inactive
O=C(Nc1ccccc1)Nc1ccnc(Cl)c1,AC50,[4],10 µM (active)
CC1COC(Cn2cncn2)(c2ccc(Oc3ccc(Cl)cc3)cc2Cl)O1 (stereo not drawn),outcome,[5],inactive
same,outcome,[4],inactive
CCCCOC(=O)c1ccccc1C(=O)OCCCC,outcome,[6],inactive
CCCN(CCC)c1c([N+](=O)[O-])cc(S(N)(=O)=O)cc1[N+](=O)[O-],outcome,[7],inactive
same,outcome,[8],inactive
same,outcome,[9],inactive
same,outcome,[10],inactive
same,outcome,[11],inactive
same,outcome,[4],inactive
same,outcome,[12],inactive
same,outcome,[3],inactive
same,outcome,PPP2CA (gene 5515),inactive
same,outcome,[13],inactive
same,outcome,[14],inactive
same,outcome,[6],inactive
CO/C=C(/C(=O)OC)c1ccccc1Oc1cc(Oc2ccccc2C#N)ncn1,outcome,[15],inactive
same,outcome,[16],inactive
same,outcome,[1],inactive
same,AC50,[11],14 µM (active)
same,outcome,[11],inactive
same,outcome,[3],inactive
COC(=O)c1ccccc1C(=O)OC,outcome,[3],inactive
COc1nc(C)nc(NC(=O)NS(=O)(=O)c2ccccc2Cl)n1,outcome,[17],inactive
same,outcome,PPP2CA (gene 5515),inactive
COc1nc(NC(C)C)nc(NC(C)C)n1,AC50,[11],13.4 µM (active)
CCNc1nc(Cl)nc(NCC)n1,outcome,[16],inactive
same,AC50,[11],8.46 µM (active)
N#Cc1nn(-c2c(Cl)cc(C(F)(F)F)cc2Cl)c(N)c1S(=O)C(F)(F)F (stereo not drawn),outcome,[1],inactive
same,outcome,[17],inactive
same,outcome,[3],inactive
CS/C(C)=N/OC(=O)N(C)SN(C)C(=O)O/N=C(\C)SC,outcome,[3],inactive
COc1ccc(C(c2ccc(OC)cc2)C(Cl)(Cl)Cl)cc1,outcome,[18],inactive
same,outcome,[5],inactive
same,outcome,[6],inactive
C=CCC1=C(C)C(OC(=O)C2C(C=C(C)C)C2(C)C)CC1=O (stereo not drawn),AC50,[2],8.92 µM (active)
same,AC50,[5],0.793 µM (active)
C#CCOS(=O)OC1CCCCC1Oc1ccc(C(C)(C)C)cc1 (stereo not drawn),outcome,[19],inactive
CCCCNC(=O)n1c(NC(=O)OC)nc2ccccc21,outcome,[5],inactive
same,outcome,[4],inactive
Oc1ccccc1-c1ccccc1,outcome,[13],inactive
N#Cc1cc(Br)c(O)c(Br)c1,outcome,[18],inactive
Cc1cc(Cl)ccc1OCC(=O)O,outcome,[13],inactive
CNC(=S)S,outcome,[7],inactive
same,outcome,[18],inactive
same,outcome,[1],inactive
same,outcome,[8],inactive
same,outcome,[17],inactive
same,outcome,[6],inactive
CN(C)C(=S)SSC(=S)N(C)C,outcome,[7],inactive
same,outcome,[3],inactive
COc1nc(C)nc(NC(=O)NS(=O)(=O)c2ccccc2CCC(F)(F)F)n1,outcome,[7],inactive
same,outcome,[18],inactive
same,AC50,[4],25 µM (active)
same,outcome,[3],inactive
Cc1ccc(-c2c(Cl)nc(C#N)n2S(=O)(=O)N(C)C)cc1,AC50,[4],11.7 µM (active)
same,outcome,[19],inactive
COc1cnc(OC)n2nc(NS(=O)(=O)c3c(OCC(F)F)cccc3C(F)(F)F)nc12,outcome,[12],inactive
same,outcome,PPP2CA (gene 5515),inactive
CCCCNC(=O)OCC#CI,outcome,[13],inactive
CON(C)C(=O)Nc1ccc(Cl)c(Cl)c1,AC50,[11],3.85 µM (active)
same,AC50,[4],7.19 µM (active) and 9.03 µM (active)
same,outcome,[19],inactive
COP(=S)(OC)Oc1nc(Cl)c(Cl)cc1Cl,outcome,[14],inactive
CCOC(=O)CC(SP(=S)(OC)OC)C(=O)OCC (stereo not drawn),outcome,[5],inactive
same,outcome,[11],inactive
same,outcome,PPP2CA (gene 5515),inactive
same,outcome,[13],inactive
COC(=O)C=C(C)OP(=O)(OC)OC,outcome,[1],inactive
CCOP(=S)(OCC)SCn1c(=O)oc2cc(Cl)ccc21,outcome,[18],inactive
same,AC50,[11],9.57 µM (active)
same,outcome,[4],inactive
CCNc1nc(Cl)nc(NC(C)C)n1,AC50,[11],1.22 µM (active)
same,AC50,[4],4.96 µM (active) and 8.17 µM (active)
